Data from PubChem BioAssay (NCI).
This is part of a sample that, as a whole, favours compounds with a hit. Of some 79,000 tested, about 15% had one in any assay. Activity calls are given as the source filed them. Rule as the data show it: active = growth inhibition above about 70%; inactive = the rest.

Tests used:
[1] = NCI Yeast Anticancer Drug Screen. Data for the rad50 strain (AID 155);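 also: 0% = growth of vehicle-only cultures of the same strain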; conditions: S. cerevisiae rad50 strain growth inhibition; at 50.0 µM; active compounds read high
Procedure, shortened: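 Vehicle-treated cultures provide the reference for the growth inhibition reported for compound-exposed, repair-deficient yeast.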

[2] = NCI Yeast Anticancer Drug Screen. Data for the mec2-1 strain (AID 157); conditions: S. cerevisiae mec2-1 strain, at 50.0 µM, active compounds read high
Procedure, shortened: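 Each compound was tested on mec2-1 yeast, a strain altered in DNA damage repair or cell cycle control. Growth inhibition is reported relative to vehicle.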

[3] = NCI Yeast Anticancer Drug Screen. Data for the sgs1 mgt1 strain (AID 161);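 also: 0% = growth of cultures given vehicle only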; conditions: S. cerevisiae sgs1 mgt1 strain, at 50.0 µM, active compounds read high
Procedure, shortened: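 Read-out: growth inhibition vs vehicle controls. Cells: mutant yeast strain deficient in DNA damage repair.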

[4] = NCI Yeast Anticancer Drug Screen. Data for the cln2 rad14 strain (AID 165);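 also: 0% = growth equal to vehicle treated cultures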; conditions: S. cerevisiae cln2 rad14 strain, at 50.0 µM, active compounds read high
Procedure, shortened: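 Test compounds were added to cln2 rad14 yeast cultures; inhibition of growth was then determined by comparison with vehicle treatment.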

[5] = NCI Yeast Anticancer Drug Screen. Data for the bub3 strain (AID 167); conditions: S. cerevisiae bub3 mutant strain, at 50.0 µM, active compounds read high
Procedure, shortened: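 Mutant yeast screening strain plus compound; vehicle-treated cultures serve as the 0% inhibition reference.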

[6] = NCI Yeast Anticancer Drug Screen. Data for the mlh1 rad18 strain (AID 175); conditions: S. cerevisiae mlh1 rad18 strain growth inhibition; at 50.0 µM; active compounds read high
Procedure, shortened: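 Inhibition values reflect reduced growth of mutant yeast versus vehicle-treated controls following compound exposure; the mutations affect DNA damage repair.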

Measured: growth inhibition

CCOC(=O)CC1(C)NC(=O)NC1=O (stereo unspecified)
inactive: [1] 4.35% | [2] 6.65% | [3] 8.45% | [4] -31.8% | [5] -4.4% | [6] 1%

CC(C)CC(NC(=O)C(CS)NC(=O)CN1C(=O)CCC1=O)C(N)=O (stereo unspecified)
inactive: [1] 15.1% | [2] -2.5% | [3] 4.65% | [4] -17.1% | [5] 13.3% | [6] 19.8%

Cc1cc2c(C(C)C)c(O)c(O)c(C=NCc3ccc(Br)cc3)c2c(O)c1-c1c(C)cc2c(C(C)C)c(O)c(O)c(C=NCc3ccc(Br)cc3)c2c1O
inactive: [1] -5.6% | [2] 1.6% | [3] 26.6% | [4] -22.1% | [5] -9.15% | [6] 27.8%

Cn1c(=O)c2c(nc3sc4nc5ccccc5nc4n32)n(C)c1=O
inactive: [1] -9.7% | [2] -15.9% | [3] -5.45% | [4] -25.4% | [5] -30.4% | [6] 13.1%

COC(=O)CCC(=O)c1ccc(OC)cc1
inactive: [1] 4.7% | [2] -6.5% | [3] 3.35% | [4] -0.95% | [5] 10.2% | [6] 2.45%

O=C1c2c(/C=C/c3ccc(Cl)c(Cl)c3)nc3ccccc3c2C(=O)N1CCN1CCCCC1
active: [1] 89.3% | [3] 83.2% | [6] 79.3%
inactive: [2] 50.6% | [4] 17.9% | [5] 18.4%

COc1cccc(C2c3cc4c(cc3OC(C)(N3CCCC3)C2C)OCO4)c1OC (stereo unspecified)
inactive: [1] -4% | [2] -4.7% | [3] -4.8% | [4] -4.25% | [5] -13.5% | [6] 12.1%

O=[N+]([O-])c1ccc(Cl)c(C(F)(F)F)c1
inactive: [1] -0.8% | [2] 5.2% | [3] 4% | [4] -2.75% | [5] 1.2% | [6] -15.7%

Fc1ccc(NC(=S)NCCN2CCCC2)cc1
inactive: [1] 3.9% | [2] 34.2% | [3] 8.1% | [4] 3.75% | [5] 12.8% | [6] -4.3%

Cc1cccc(C2CCCCC2OS(C)(=O)=O)c1 (stereo unspecified)
inactive: [1] -2.95% | [2] -6.4% | [3] -16.9% | [4] -10.1% | [5] 11.8% | [6] -13.6%

CCc1ccccc1NC(=O)N1CCOCC1
inactive: [1] -8.45% | [2] -27.9% | [3] -1.55% | [4] 3.05% | [5] -4.15% | [6] -7.15%

CC1(C)OC12C=CC1C2C2CCC1C21OC1(C)C (stereo unspecified)
inactive: [1] 8% | [2] 8.7% | [3] -2.85% | [4] 20.1% | [5] -7.3% | [6] -14.6%

Cc1nc(Cl)c(C)c(Cl)n1
inactive: [1] 13.4% | [2] -28.6% | [3] 1.4% | [4] 5.2% | [5] -5% | [6] 15.9%

Cc1nn(C(=O)c2ccc(Cl)cc2)c2c1C(c1ccccc1[N+](=O)[O-])SC(N)=N2 (stereo unspecified)
inactive: [1] -9.6% | [2] -1.5% | [3] 7.05% | [4] 33% | [5] 27.6% | [6] -9.05%

Brc1ncnc2c1ncn2C1CCCO1 (stereo unspecified)
inactive: [1] -21.3% | [2] -12.8% | [3] -1.5% | [4] -29.6% | [5] 34.4% | [6] -32.2%

Brc1cc(Br)cc(-c2nnc(-c3cccc4ccccc34)o2)c1
inactive: [1] -14.1% | [2] -16.4% | [3] 0.25% | [4] 24.1% | [5] 10.2% | [6] -4.65%

NNC(=O)CNC(=O)c1ccccc1
inactive: [1] 11.5% | [2] -14.6% | [3] -10.9% | [4] 1.85% | [5] 0% | [6] -15%

CCCCCCCNC(C)=O
inactive: [1] 14.1% | [2] 15.5% | [3] 3.6% | [4] 10.1% | [5] -0.7% | [6] -5%

ClC1CCCCC1
inactive: [1] -12.8% | [2] -2.55% | [3] -0.35% | [4] -7.95% | [5] -7.2% | [6] -31.2%

Cn1c2c(c(=O)n(C)c1=O)C(=Nc1ccccc1)C(=O)N2
inactive: [1] 0.2% | [2] 9.25% | [3] 7.2% | [4] -38.3% | [5] 1.65% | [6] 14.3%

COC(=O)c1ccc(C(=O)OC)c(NC(=O)CC(=O)c2ccc([N+](=O)[O-])cc2)c1
inactive: [1] 46.2% | [2] 18.9% | [3] 51.4% | [4] 9.55% | [5] -0.5% | [6] 34.8%
